{
  "source": "PubChem BioAssay",
  "note": "Active and inactive are the calls of the source. No rule for the calls is given here.",
  "data": [
    {"target": "Pantothenate synthetase (Mycobacterium tuberculosis (strain ATCC 25618 / H37Rv)) (UniProt P9WIL5)", "sequence (P9WIL5 whole entry, looked up)": "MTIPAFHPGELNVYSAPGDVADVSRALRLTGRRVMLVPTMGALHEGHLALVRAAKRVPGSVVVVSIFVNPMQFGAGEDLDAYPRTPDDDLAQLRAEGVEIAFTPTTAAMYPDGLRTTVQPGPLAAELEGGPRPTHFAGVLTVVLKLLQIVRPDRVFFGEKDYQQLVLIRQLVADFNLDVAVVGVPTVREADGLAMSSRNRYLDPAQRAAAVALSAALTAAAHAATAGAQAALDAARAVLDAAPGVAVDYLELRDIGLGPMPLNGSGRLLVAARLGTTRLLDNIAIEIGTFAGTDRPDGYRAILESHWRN", "test": "Coupled enzyme confirmation of inhibitors against recombinant Mtb PanC (AID 375);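 also: 0% = full reaction with vehicle and 100% = no enzyme background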", "conditions": "coupled enzyme assay; at 10 µM, hits give high values", "values": [
      {"smiles": "COc1ccc(C2CC(c3ccc(Cl)cc3)Nc3nc(NC(=O)c4ccco4)nn32)cc1", "note": "(stereo unspecified)", "inhibition": "4% (inactive)"},
      {"smiles": "Cc1c(C)[n+](=O)c2c(n1[O-])CCCCC2", "inhibition": "1% (inactive)"},
      {"smiles": "FC(F)(F)COc1nc(N2CCCCC2)nc(N2CCNCC2)n1", "inhibition": "4% (inactive)"},
      {"smiles": "O=C1CCc2nc3sc4c(c3c(=O)n2N1)CCCC4", "inhibition": "0% (inactive)"},
      {"smiles": "COc1ccc(OCCC(=O)NCc2ccccc2)cc1", "inhibition": "0% (inactive)"},
      {"smiles": "COC(=O)CCCCCNc1ccc(C(=O)OC)cc1N", "inhibition": "0% (inactive)"},
      {"smiles": "CCCCCn1c(CN(C)Cc2ccccc2)nc2c1c(=O)n(C)c(=O)n2C", "inhibition": "1% (inactive)"},
      {"smiles": "CC(CN1CCCCC1)OC(=O)c1ccc(Cl)cc1Cl", "note": "(stereo unspecified)", "inhibition": "0% (inactive)"},
      {"smiles": "O=C(Nc1ccc2oc(=O)ccc2c1)c1cccnc1", "inhibition": "0% (inactive)"},
      {"smiles": "Cn1nnnc1SCSc1nnnn1C", "inhibition": "1% (inactive)"},
      {"smiles": "Cc1cccc(Cn2c(SCC(=O)Nc3ccccc3)nc3c2c(=O)[nH]c(=O)n3C)c1", "inhibition": "3% (inactive)"},
      {"smiles": "CC(C)(C)C(=O)OCC1OC(n2cnc(C(N)=O)n2)C(O)C1O", "note": "(stereo unspecified)", "inhibition": "3% (inactive)"},
      {"smiles": "O=C(NCc1nnc(SCC(=O)N2CCC(Cc3ccccc3)CC2)o1)c1ccccc1F", "inhibition": "0% (inactive)"},
      {"smiles": "FC(F)(F)c1ccc(Sc2nnc(-c3cccs3)n2CC2CCCO2)nc1", "note": "(stereo unspecified)", "inhibition": "0% (inactive)"},
      {"smiles": "Clc1ccc2c(c1)[C@H]1OCC[C@H]1[C@@H](c1ccco1)N2", "inhibition": "3% (inactive)"},
      {"smiles": "COc1ccc(C)cc1NS(=O)(=O)c1ccc(NS(=O)(=O)c2ccc(NC(C)=O)cc2)cc1", "inhibition": "1% (inactive)"},
      {"smiles": "CC(=O)N1CCC2(CC1)CC(=O)c1cc(OCC(=O)NCc3ccco3)ccc1O2", "inhibition": "3% (inactive)"},
      {"smiles": "Cc1csc(NC(=O)c2cccc(S(=O)(=O)N3CCCCC3)c2)n1", "inhibition": "0% (inactive)"},
      {"smiles": "Cc1nc2ccccc2c(=O)n1NC(=O)Nc1ccccc1", "inhibition": "0% (inactive)"},
      {"smiles": "CCOc1ccccc1CN1C(=O)c2ccccc2C1C(=O)NCC1CCCO1", "note": "(stereo unspecified)", "inhibition": "11% (inactive)"},
      {"smiles": "O=C(Nc1ccc2c(c1)OCO2)C(c1ccccc1)N1CCC2(CC1)OCCO2", "note": "(stereo unspecified)", "inhibition": "0% (inactive)"}
    ]}
  ]
}
